The text below walks through data of PubChem BioAssay (EPA / NIEHS).

Where “and” joins values, the source holds several entries; their conditions need not be identical. Equal entries are not always repeated. Inconclusive results are not listed. Calls of active or inactive are those of the source. Rule for the calls, unless noted: active = hit-call score of the fitted dose curve at least 0.9, where 1 is the maximum; inactive = score below 0.9.

In assay [1] the target is Estrogen receptor (Homo sapiens) (UniProt P03372). In words: CCTE_Deisenroth_AIME_384WELL_LUC_Active: CCTE's 384-well Estrogen Receptor Transactivation Assay with AIME metabolic competence (ERTA luciferase; metabolism positive), Deisenroth Lab (AID 2284030; active = hit-call score of the fitted dose curve at least 0.9, where 1 is the maximum). The procedure, abridged:
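VM7Luc4E2 breast cells were given, for 24 hours, medium pre-incubated for 2 hours with parent chemical (0.002-200 uM, 10 concentrations) and alginate-encapsulated phenobarbital/beta-naphthoflavone-induced rat hepatic S9. Luciferase gain of signal was fitted against 17beta-estradiol; n=4 or more.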

The nature of assay [2]: CCTE_Deisenroth_AIME_384WELL_CTox_Active: Cytotoxicity Assessment (CTOX) in CCTE's 384-well Estrogen Receptor Transactivation Assay with AIME metabolic competence (metabolism positive), Deisenroth Lab (AID 2284037; active = hit-call score of the fitted dose curve at least 0.9, where 1 is the maximum;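 note: chemicals first conditioned 2 h by alginate-bound induced rat liver S9 before cells; activity means signal loss indicating cell death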). The procedure, abridged:
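Chemicals pre-incubated 2 hours with alginate-immobilised phenobarbital/beta-naphthoflavone-induced male Sprague Dawley rat liver S9, then conditioned medium applied 24 hour to VM7Luc4E2 cells. Viability by fluorogenic protease substrate; 10-point series 0.002 - 200 uM.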

Assay [3] is described as follows: CCTE_Deisenroth_AIME_384WELL_CTox_Inactive: Cytotoxicity Assessment (CTOX) in CCTE's 384-well Estrogen Receptor Transactivation Assay without AIME metabolic competence (metabolism negative), Deisenroth Lab (AID 2284039; active = hit-call score of the fitted dose curve at least 0.9, where 1 is the maximum;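 note: cell viability via live-cell protease substrate cleaved to fluorescent probe; cells exposed 24 h to medium preincubated 2 h with alginate-water beads without S9; loss of fluorescence signal means loss of viability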). The procedure, abridged:
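VM7Luc4E2 human breast cells received conditioned medium from a 2 h incubation of chemical with alginate-water microspheres (no S9), then were exposed 24 h. Viability was read as protease-substrate cleavage to a fluorescent probe; loss of signal was fitted bidirectionally over 0.002–200 uM.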

Assay [4] concerns the target Estrogen receptor (Homo sapiens) (UniProt P03372). In words: CCTE_Deisenroth_AIME_384WELL_LUC_Shift: CCTE's 384-well Estrogen Receptor Transactivation Assay with AIME metabolic competence data shift (ERTA luciferase; difference in metabolism positive and negative), Deisenroth Lab (AID 2284041).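 Note: shift is response with S9 minus without S9 so positive means metabolism raised ER signal.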 Put shortly: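 Chemicals (0.002–200 uM, 10 points) pre-incubated 2 h with alginate-encapsulated induced male Sprague Dawley rat liver S9 or S9-free, then medium applied 24 h to VM7Luc4E2 cells; luciferase. Endpoint is per-concentration difference, S9-positive minus negative.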

For assay [5] the target is unchanged. Kind of assay: CCTE_Deisenroth_AIME_96WELL_LUC_Active: CCTE's 96-well Estrogen Receptor Transactivation Assay with AIME metabolic competence (ERTA luciferase; metabolism positive), Deisenroth Lab (AID 2284023; active = hit-call score of the fitted dose curve at least 0.9, where 1 is the maximum). The procedure, abridged: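 Metabolism-positive mode: induced rat hepatic S9 in alginate microspheres conditions test solutions (0.002 - 200 uM, 10 points) for 2 hours. VM7Luc4E2 ER luciferase reporter cells then exposed 24 h; positive-direction fit against 17beta-estradiol, n=4 typical.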

Assay [6] shares this target. In words: CCTE_Deisenroth_AIME_96WELL_LUC_Inactive: CCTE's 96-well Estrogen Receptor Transactivation Assay without AIME metabolic competence (ERTA luciferase; metabolism negative), Deisenroth Lab (AID 2284025; active = hit-call score of the fitted dose curve at least 0.9, where 1 is the maximum). The procedure, abridged: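 Metabolism-negative arm: chemicals (0.002–200 uM, 10 points) incubated 2 h with alginate-water microspheres, then medium moved onto VM7Luc4E2 cells for 24 h luciferase read-out. Positive direction vs 17beta-estradiol; n≥4 experiments.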

Assay [7] in a line: CCTE_Shafer_MEA_acute_per_network_burst_electrodes_number_mean: CCTE's Neural Acute Assay for Mean Number of Electrodes in a Network Burst, Shafer Lab (AID 2284021).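 Note: curves fitted for decreases only so hits reduce electrodes per burst.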 Put shortly: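 Percent change from baseline was computed as mean electrode count per network burst, comparing 40 min recordings before and during compound (0.03-40 uM) exposure. Cultures were rat cortical neurons at DIV 13 or 15, recorded on MEAs at 37 C with an adaptive 8x rms threshold.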

Assay [8] can be described thus: CCTE_Shafer_MEA_acute_network_burst_percentage: CCTE's Neural Acute Assay for Percentage of Network Bursts, Shafer Lab (AID 2284022).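 Note: curves fitted for loss so actives lower network burst percentage.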 The procedure, abridged:
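Network burst percentage (spikes in network bursts divided by total spikes) recorded at 37 C over 40 min baseline and 40 min after compound, 0.03-40 uM, in rat cortical cultures at DIV 13 or 15. Analysed as percent change from baseline versus DMSO.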

The nature of assay [9]: CCTE_Shafer_MEA_acute_cross_correlation_area: CCTE's Neural Acute Assay for Area of Cross Correlation, Shafer Lab (AID 2284024).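 Note: rat primary cortical neuron networks on 48-well MEA at DIV 13 or 15 with 40 min exposure; area under pooled inter-electrode spike cross-correlation near zero lag as percent change from own baseline; curves fitted for loss of cross-correlation area so actives lower synchrony.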 The procedure, abridged: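 Percent change in well-wide cross-correlation area (window around zero lag) between 40 min baseline and 40 min post-compound recordings, 37 C; rat cortical cultures on MEA at DIV 13 or 15, dosed 0.03-40 uM, wells needing >/= 10 active electrodes.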

The nature of assay [10]: CCTE_Shafer_MEA_acute_cross_correlation_HWHM: CCTE's Neural Acute Assay for Cross Correlation at Half Width at Half Maximum, Shafer Lab (AID 2284026).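 Note: spontaneous network firing of rat primary cortical neurons on multiwell microelectrode arrays; percent change per well from pre-dose baseline in spike cross-correlogram half width; hits are a decrease in cross-correlogram half width relative to DMSO.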 The procedure, abridged: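 Per-well percent change in cross-correlogram half width at half maximum, derived from 40-min recordings before and after compound (0.03-40 uM) at 37 C. Cultures were rat cortical neurons, DIV 13 or 15, with adaptive spike detection at 8x rms.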

Assay [11] is described as follows: CCTE_Shafer_MEA_acute_synchrony_index: CCTE's Neural Acute Assay for Synchrony, Shafer Lab (AID 2284027).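 Note: network synchrony index of spontaneous spiking in primary rat cortical neurons on MEAs; fitted for loss of signal so actives lower synchrony relative to DMSO.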 Put shortly:
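The synchrony index is taken as percent change per well between a 40 min baseline and a 40 min recording with compound (0.03–40 uM), at 37C. Rat cortical cultures on multiwell MEAs at DIV 13 or 15, spike threshold 8× rms noise.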

Assay [12] in a line: CCTE_Deisenroth_AIME_96WELL_CTox_Active: Cytotoxicity Assessment (CTOX) in CCTE's 96-well Estrogen Receptor Transactivation Assay with AIME metabolic competence (metabolism positive), Deisenroth Lab (AID 2284028; active = hit-call score of the fitted dose curve at least 0.9, where 1 is the maximum). Put shortly:
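Cytotoxicity in VM7Luc4E2 breast cells after 24 h exposure to medium from a 2 h metabolic pre-incubation with induced rat hepatic S9 in alginate microspheres; fluorescent live-cell protease readout, 10-point series 0.002–200 uM, n=4.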

Assay [13] is described as follows: CCTE_Deisenroth_AIME_96WELL_CTox_Inactive: Cytotoxicity Assessment (CTOX) in CCTE's 96-well Estrogen Receptor Transactivation Assay without AIME metabolic competence (metabolism negative), Deisenroth Lab (AID 2284029; active = hit-call score of the fitted dose curve at least 0.9, where 1 is the maximum). Put shortly:
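Metabolism-negative mode: alginate-water lids without rat S9, 2 h pre-incubation of 10-point series (0.002 - 200 uM). Conditioned medium on VM7Luc4E2 cells 24 h; loss of fluorescent live-cell protease signal marks cytotoxicity.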

Assay [14] can be described thus: CCTE_Shafer_MEA_dev_firing_rate_mean: CCTE's Neural Network Formation Assay for Mean Firing Rate, Shafer Lab (AID 2284031). The procedure, abridged: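 Spike frequency (spikes/recording length, averaged over active electrodes) was recorded on days 5, 7, 9 and 12 and collapsed to AUC; rat cortical cultures received compound continuously over 12 days of network development.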

A short description of assay [15]: CCTE_Shafer_MEA_dev_per_burst_spike_percent: CCTE's Neural Network Formation Assay for Percent of Spikes in a Burst, Shafer Lab (AID 2284032). Put shortly:
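Value is trapezoidal AUC over recordings on days 5, 7, 9 and 12 of the well-mean fraction of spikes falling in single-electrode bursts; rat cortical cultures exposed continuously from plating, treatment renewed DIV 5 and 9, fitted downward against DMSO.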

Assay [16] can be described thus: CCTE_Shafer_MEA_dev_active_electrodes_number: CCTE's Neural Network Formation Assay for Number of Active Electrodes, Shafer Lab (AID 2284040; active = hit-call score of the fitted dose curve at least 0.9, where 1 is the maximum;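 for AC50: potency for loss of active electrodes versus DMSO so lower counts are hits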). The procedure, abridged: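 Counts electrodes per well firing at least 5 spikes/min, recorded on days 5, 7, 9 and 12 in rat cortical cultures dosed continuously from plating (treatment refreshed DIV 5, 9). Value is the area under the curve over recordings, fitted downward relative to DMSO.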

The nature of assay [17]: CCTE_Shafer_MEA_dev_burst_rate: CCTE's Neural Network Formation Assay for Burst Rate, Shafer Lab (AID 2284042). Put shortly: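 Rat primary cortical cultures on PEI/laminin MEA; compound from plating, re-dosed at DIV 5, 9 media change. Single-electrode bursts/recording length, well mean of active electrodes; AUC over DIV 5–12 recordings; loss-of-signal vs DMSO.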
Assay [18] can be described thus: CCTE_Shafer_MEA_dev_bursting_electrodes_number: CCTE's Neural Network Formation Assay for Number of Bursting Electrodes, Shafer Lab (AID 2284043; active = hit-call score of the fitted dose curve at least 0.9, where 1 is the maximum;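 for AC50: potency is for loss of bursting electrodes relative to DMSO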). The procedure, abridged:
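Rat cortical primary neurons, 48-well MEA, 16 electrodes/well; dosing DIV 0–12, re-dosed with full media change DIV 5, 9. Recordings DIV 5/7/9/12, AxIS adaptive spike detector; bursting electrode = ≥1 burst/2 min. AUC across days; loss of signal vs DMSO.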

Assay [19] is described as follows: CCTE_Shafer_MEA_dev_per_burst_interspike_interval: CCTE's Neural Network Formation Assay for Burst Interspike Interval, Shafer Lab (AID 2284044). The procedure, abridged: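 Mean interspike interval within single-electrode bursts, averaged over bursting electrodes, from rat cortical cultures on MEA plates recorded on days 5, 7, 9 and 12. Continuous compound exposure from plating; trapezoidal AUC fitted downward relative to DMSO.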

Assay [20] is described as follows: CCTE_Shafer_MEA_dev_burst_duration_mean: CCTE's Neural Network Formation Assay for Mean Burst Duration, Shafer Lab (AID 2284045). Put shortly:
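Rat cortical cultures, 1.5 x 10^5 cells/well with laminin drop; continuous dosing days 0–12, media plus treatment refreshed DIV 5, 9. AxIS adaptive spike detection; mean single-electrode burst duration, AUC over four recordings, negative direction vs DMSO.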

Estrogen receptor (Homo sapiens), sequence (P03372 whole entry, looked up): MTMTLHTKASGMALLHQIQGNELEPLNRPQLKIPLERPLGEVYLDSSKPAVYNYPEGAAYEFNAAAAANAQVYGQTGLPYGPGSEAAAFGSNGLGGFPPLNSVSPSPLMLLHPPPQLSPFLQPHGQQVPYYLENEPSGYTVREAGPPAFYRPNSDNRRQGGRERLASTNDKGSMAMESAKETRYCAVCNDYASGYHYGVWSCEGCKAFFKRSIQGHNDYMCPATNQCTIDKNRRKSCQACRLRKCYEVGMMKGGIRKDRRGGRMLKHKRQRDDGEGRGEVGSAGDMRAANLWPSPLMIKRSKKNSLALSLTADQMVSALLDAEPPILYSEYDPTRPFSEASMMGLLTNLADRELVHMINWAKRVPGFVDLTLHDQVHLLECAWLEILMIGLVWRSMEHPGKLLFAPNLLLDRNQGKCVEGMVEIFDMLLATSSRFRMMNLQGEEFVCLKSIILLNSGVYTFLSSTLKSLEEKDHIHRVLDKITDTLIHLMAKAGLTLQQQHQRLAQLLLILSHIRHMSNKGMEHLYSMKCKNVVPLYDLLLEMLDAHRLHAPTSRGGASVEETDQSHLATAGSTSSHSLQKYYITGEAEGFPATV

Turning to `CCCCCCCCCCCCN1CCOCC1`, the compound was called inactive in assay [1], in assay [2], in [3] and in [4].
With `CC(CCO)CC(C)(C)C` (centres undefined), the result in assay [1], in assay [2], in [3] and in assay [4] was inactive.
With `c1ccc(Cc2ccccc2)cc1`, the AC50 in assay [5] is 74.4 µM (active). In addition, in assay [6], the compound was classed as inactive.
In the case of `CC(C)(CO)CO`, the outcome in [7], in [8], in assay [9], in assay [10] and in assay [11] was inactive.
`C[C@]12CC[C@@H]3c4ccc(O)cc4CC[C@H]3[C@@H]1CC[C@@H]2O`: the compound was called inactive in assay [12], in [13], in assay [14], in [15], in [17] and in [19]. Further, in [20], the compound was called inactive. In addition, the AC50 is 10 µM (active) and 13.5 µM (active) in assay [16]; 10 µM (active) in [18].
Regarding `CC(C)C(=O)c1ccccc1`, the compound was classed as inactive in assay [1], in assay [2], in [3] and in [4].
Take `C1CCCNCC1`: the outcome in [1], in [2], in assay [3] and in assay [4] was inactive.
Consider `CC(C)CCCC(C)(C)O`, for which the result in assay [7], in assay [8], in assay [9], in [10] and in [11] was inactive.
Turning to `c1ccc2scnc2c1`, the call in [1], in assay [14], in assay [15], in [16], in assay [4] and in assay [17] was inactive. The compound was classed as inactive in assay [19] and in [20].
`N[C@@H](CCC(=O)O)C(=O)O`: the compound was classed as inactive in assay [7], in assay [8], in assay [9], in assay [10], in assay [11] and in assay [14]. Further, the call in assay [15], in [17], in assay [18], in assay [19] and in assay [20] was inactive.
For `CC(=O)OC/C=C(C)/C=C/C=C(C)/C=C/C1=C(C)CCCC1(C)C`, the compound was classed as inactive in [1], in assay [2], in assay [3] and in assay [4].
On to `C#C[C@]1(O)CC[C@H]2[C@@H]3CCc4cc(O)ccc4[C@H]3CC[C@@]21C`, for which the AC50 in [12] is 135 µM (active); in assay [13] it was 116 µM (active); in assay [2] it was 77.6 µM (active); in assay [3], 93.7 µM (active).
For `c1ccc(OCCOc2ccccc2)cc1`, the compound was classed as inactive in assay [7], in assay [8], in assay [9], in assay [10] and in assay [11].

As usually defined, the AC50 is the midpoint of the concentration-response curve, whichever way the signal moves.
